GAA glycogen mod: qHTS Assay for Inhibitors and Activators of Human alpha-Glucosidase Cleavage of Glycogen; Lysosomal alpha-glucosidase (Homo sapiens), P10253; recombinant GAA, glycogen substrate, Amplex Red glucose oxidase fluorescence; Potency, µM (titrated, usually from 76.4 µM), actives largely listed as inhibitors; 300,000 tested, 0.38% active; AID 2100, 2009;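 note: the screen sought inhibitors and activators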
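Recombinant enzyme (4 nM final) with compounds titrated up to 77 uM and bovine liver glycogen (30 ug) in citrate pH 5.0, 0.01% Tween-20, 37 C 40 min. Released glucose detected by Amplex Red/glucose oxidase (Ex 573/Em 610); AC50 from Hill fits.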
GAA inh: qHTS Assay for Inhibitors of Human alpha-Glucosidase as a Potential Chaperone Treatment of Pompe Disease; purified human GAA, 4-MU-alpha-glucoside fluorescence; Potency, µM (doses to about 76.9 µM), hits mostly inhibitors; 200,000 tested, 0.005% active; AID 1466, 2008
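Human alpha-glucosidase, 4 nM, pre-mixed with test compounds before 400 uM 4-methylumbelliferyl substrate; 20 min room temperature at pH 5.0. Fluorescence read after pH 10 stop; AC50 values from Hill-equation fits.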
aGal spleen mod: qHTS Assay for Inhibitors and Activators of Human alpha-Galactosidase From Spleen Homogenate | Alpha-galactosidase A (Homo sapiens), P06280 | human spleen homogenate, 4MU-alpha-Gal fluorescence, 40 min | Potency, µM (highest dose often 80 µM), most hits filed as inhibitors | 240,000 tested, 0.008% active
Target sequence (P06280 32-429 limits assumed): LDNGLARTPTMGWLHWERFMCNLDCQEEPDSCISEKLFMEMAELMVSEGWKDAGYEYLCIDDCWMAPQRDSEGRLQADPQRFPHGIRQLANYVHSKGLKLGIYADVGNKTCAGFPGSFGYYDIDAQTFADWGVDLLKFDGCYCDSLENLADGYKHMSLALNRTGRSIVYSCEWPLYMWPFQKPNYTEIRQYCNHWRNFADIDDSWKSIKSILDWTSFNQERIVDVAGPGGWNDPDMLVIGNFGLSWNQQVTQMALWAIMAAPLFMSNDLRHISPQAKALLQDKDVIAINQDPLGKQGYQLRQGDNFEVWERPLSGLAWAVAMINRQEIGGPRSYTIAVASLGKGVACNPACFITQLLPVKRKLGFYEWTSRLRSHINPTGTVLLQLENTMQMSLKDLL
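Human spleen homogenate (1 ug) was the enzyme source, with 4-methylumbelliferyl-alpha-D-galactopyranoside (1 mM final) in pH 5.0 citrate buffer with 0.01% Tween-20. Compounds were titrated; after 40 min at 37C, NaOH/glycine stop, 4-MU fluorescence read; AC50 from Hill fits.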
GLA inh pH 4.5: qHTS Assay for Inhibitors of Human alpha-Galactosidase at pH 4.5. Alpha-galactosidase A (Homo sapiens), P06280. purified enzyme, 4-MU-alpha-Gal fluorescence, pH 4.5. activity change, negative = inhibition, % at 105 µM. 230,000 tested, under 10 active. AID 1467, 2008
aGlu spleen mod: qHTS Assay for Inhibitors and Activators of Human alpha-Glucosidase From Spleen Homogenate; Lysosomal alpha-glucosidase (Homo sapiens), P10253; human spleen homogenate, 4-MU-alpha-glucoside fluorescence; Potency, µM (highest dose often 79.9 µM), usual class: inhibitors; 240,000 tested, 0.006% active; AID 2112, 2009
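Human spleen homogenate (1 ug) incubated with compounds and 1 mM 4-methylumbelliferyl-alpha-D-glucopyranoside in pH 5.0 citrate/phosphate buffer, 37 C, 40 min. Stopped at pH 10; 4-MU fluorescence (Ex 365/Em 440 nm); AC50 by Hill fit.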
Hits are given with their value; - = inactive; ? = inconclusive; . = no result shown; [ ] = dose if it differs, or a comment. This excerpt belongs to a sample that is enriched for hits. Calls come from the whole dose curve; as a rule, active = well fitted curve in the direction sought with a large enough effect; inconclusive = small, poorly fitted or top-dose-only effect, or another doubt; inactive = no such curve, though single readings can be large; an effect the other way counts as inactive or inconclusive.

SMILES	GAA glycogen mod	GAA inh	aGal spleen mod	GLA inh pH 4.5	aGlu spleen mod
CN=c1scc(-c2ccco2)n1/N=C/c1ccc(O)c(O)c1	5.6µM	-	-	-	-
Cc1nc(Nc2ccc(O)cc2)c2c3c(sc2n1)CCCC3	14µM	-	-	-	-
Cc1c(NC(C)c2cc(Cl)ccc2O)c(=O)n(-c2ccccc2)n1C (centres undefined)	11µM	-	-	-	-
Oc1ccc(NC(=S)Nc2ccc(O)cc2)cc1	3.1µM	-	-	-	-
c1ccc(-c2ccc3c(c2)NCCN3)cc1	8.9µM	.	-	-	-
COc1ccccc1N1CCN(/N=C/c2ccc(O)c(O)c2)CC1	2.8µM	-	-	-	-
Cc1ccc(NNC(=O)c2cc(C(C)(C)C)nn2Cc2ccccc2)cc1	11µM	-[15.4 µM]	-	-	-
Oc1ccc(/C=N/Nc2nc(-c3cccnc3)nc3ccccc23)c(O)c1	?	.	-	-	-
COC(=O)Cc1ccc(O)c(N)c1	5.6µM	-	-	-	-
O=C(O)C[C@@H]1C(=O)O[C@@H]2C(COC(=O)c3cc(O)c(O)c(O)c3)O[C@@H](OC(=O)c3cc(O)c(O)c(O)c3)[C@@H](OC(=O)c3cc(O)c(O)c4c3[C@H]1[C@H](O)C(=O)O4)[C@H]2OC(=O)c1cc(O)c(O)c(O)c1 (some centres undefined)	1.6µM	.	-	-	?
COc1cc(SC)ccc1C(=O)N1CCN(c2ccc(O)cc2)CC1	4µM	-	-	-	-
Cc1c(O)ccc(/C=N/Nc2nc(-c3cccnc3)nc3ccccc23)c1O	35µM	-	-	-	-
O=C1C=CC2=C3c4cc(O)c(O)cc4C[C@@]3(O)COC2=C1	.	.	-	-	-
CC(=O)c1ccc(N2CCN(S(=O)(=O)c3ccc4c(c3)CC(=O)N4)CC2)cc1	0.52µM	.	.	.	.
O=C(Nc1ccc([N+](=O)[O-])cc1O)Nc1ccccc1Br	.	.	-	.	-
COc1cccc(CNc2ccc3[nH]c(=O)[nH]c3c2)c1OCc1ccccc1F	28.2µM	.	.	.	.
Nc1cc(S(=O)(=O)Nc2cc(Cl)ccc2Cl)ccc1N1CCCC1	18µM	.	-	-	-
O=C1OC(c2cc(I)c(O)c(I)c2)(c2cc(I)c(O)c(I)c2)c2ccccc21	.	.	-	-	-
Cc1ccc(-c2nc(C#N)c(NCC3CCCO3)o2)cc1 (centres undefined)	?	-	-	-	-
Cc1noc(C)c1C(=O)NNc1ccc(C(C)C)cc1	40µM	-	-	-	-
C=CCn1c(-c2cc(-c3ccccc3)sc2N)n[nH]c1=S	22µM	-	-	-	-
NCCCC[C@H](NC(=O)[C@@H]1CCCN1C(=O)[C@@H](N)CCCN=C(N)N)C(=O)N1CCC[C@H]1C(=O)N[C@@H](CCC(N)=O)C(=O)N[C@@H](CCC(N)=O)C(=O)N[C@@H](Cc1ccccc1)C(=O)O	.	.	-	.	-
Oc1ccc(/C=N\Nc2cc(N3CCOCC3)nc(N3CCOCC3)n2)c(O)c1	10µM	-	-	-	-
C/C=C/c1cc(CN2CCN(c3ccccc3)CC2)c(O)c(OC)c1	?	-	-	-	-
Cc1ccc2c(C(=O)CNc3nncs3)c(C)[nH]c2c1	28µM	-	-	-	-
SMILES	GAA glycogen mod	GAA inh	aGal spleen mod	GLA inh pH 4.5	aGlu spleen mod
CCc1nnc(N/N=C/c2cc(C)c(C)cc2C)n1N	8.9µM	.	.	.	.
Cc1c(NC(C)c2ccccc2O)c(=O)n(-c2ccccc2)n1C (centres undefined)	28µM	-	-	-	-
NNC(=O)c1cc(-c2ccccc2)sc1N	5µM	.	-	-	-
COc1cccc(OC)c1-c1cc(C(=O)NC2(C(=O)O)C3CC4CC(C3)CC2C4)nn1-c1ccc(C(=O)N(C)CCCN(C)C)cc1C(C)C (centres undefined)	.	.	-	.	-
Cc1ccc(N(C)C(=O)N2CCN(S(=O)(=O)c3ccc(C)cc3)CC2)cc1	-	?	-	-	-
CC(C)(C)NC(=O)C1CCN(S(=O)(=O)c2cccc3nsnc23)CC1	-	.	.	.	.
COc1cccc(NC(=O)NC2(C(F)(F)F)Oc3ccccc3O2)c1	8.9µM	-	-	-	-
Cc1ccc(S(=O)(=O)N2CCN(C(=O)N(c3ccccc3)c3ccccc3)CC2)cc1	?	25.1µM	-	-	-
CC(C)(C)NC(=O)C(c1ccncc1)N(Cc1cccs1)C(=O)Cn1nnc(-c2cccs2)n1 (centres undefined)	28µM	-	-	-	-
CCN(CC)c1ccc(/C=N/Nc2ccccc2)c(O)c1	18µM	-	-	-	-
Cc1ccc(-c2nc3ncccn3c2Nc2ccc3c(c2)OCCO3)cc1	?	-	-	-	-
COc1ccc(-c2nnc3n2N=C(c2cc(OC)ccc2OC)CS3)c(OC)c1	.	.	-	.	-
CCOC(=O)C1=C(c2ccccc2)Nc2c(c(=O)n(C)c(=O)n2C)C1c1ccc(O)c(OC)c1 (centres undefined)	32µM	-	-	-	-

Source: PubChem BioAssay (National Center for Advancing Translational Sciences (NCATS))
